Test results reported in PubChem BioAssay (NCI).
This is part of a sample that, as a whole, favours compounds with a hit. Of some 83,000 tested, about 20% had one in any assay.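 Plates (96-well) were seeded with cells, treated with compound at one concentration, and incubated for 48 hours before percent growth was determined.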 Activity calls are given as the source filed them. How the source made its calls: active means growth percent below 10; inactive means the rest.

Key:
Test in all cases: NCI-60 one-dose screen, 48 h (100 = growth as untreated, 0 = no growth, -100 = all killed)
Conditions in all cases: 10 µM unless noted
DU-145 prostate = tested on: DU-145 prostate
K-562 leukemia = tested on: K-562 leukemia
MALME-3M melanoma = tested on: MALME-3M melanoma
MDA-MB-231 breast = tested on: MDA-MB-231 breast
RXF 393 renal = tested on: RXF 393 renal
SF-268 CNS = tested on: SF-268 CNS
SF-295 CNS = tested on: SF-295 CNS
SF-539 CNS = tested on: SF-539 CNS
UACC-257 melanoma = tested on: UACC-257 melanoma
M14 melanoma = tested on: M14 melanoma

Measured: growth

O=C(CCl)Nc1ccc2c(Nc3cc(O)ccc3Cl)ncnc2c1
active: DU-145 prostate -89.1% | K-562 leukemia -36% | MALME-3M melanoma -86.4% | MDA-MB-231 breast -84.5% | RXF 393 renal -88.6% | SF-268 CNS -56.1% | SF-295 CNS -77.1% | SF-539 CNS -94% | UACC-257 melanoma -11.5% | M14 melanoma -77.1%

CCOC(=O)C1=C(c2ccccc2)N=c2s/c(=C/c3ccc(Br)cc3)c(=O)n2C1c1ccc(O)cc1 (stereo not given)
inactive: DU-145 prostate 95.5% | K-562 leukemia 77.6% | MALME-3M melanoma 94.3% | MDA-MB-231 breast 81.6% | RXF 393 renal 102% | SF-268 CNS 83.8% | SF-295 CNS 95.6% | SF-539 CNS 97.9% | UACC-257 melanoma 86.9% | M14 melanoma 87.2%

CS(=O)(=O)Nc1cc(-c2ccc3ncnc(Nc4ccc5c(cnn5Cc5cccnc5)c4)c3c2)cnc1Cl
active: MALME-3M melanoma 5.01%
inactive: DU-145 prostate 63.4% | K-562 leukemia 57.7% | MDA-MB-231 breast 47.6% | RXF 393 renal 44.4% | SF-268 CNS 27.9% | SF-295 CNS 81.8% | SF-539 CNS 41.4% | UACC-257 melanoma 64.5% | M14 melanoma 41%

CC(CN)[C@@H]1CC[C@]2(CO)CC[C@]3(C)[C@H](CC[C@@H]4[C@@]5(C)CCC(N)C(C)(C)[C@@H]5CC[C@]43C)[C@@H]12 (stereo not given in full)
inactive: MALME-3M melanoma 74.2% | RXF 393 renal 53.1% | SF-295 CNS 56.9% | SF-539 CNS 42.2% | UACC-257 melanoma 78.1% | M14 melanoma 11.8%
active: DU-145 prostate -87.9% | K-562 leukemia -55.8% | MDA-MB-231 breast -68.5% | SF-268 CNS -60.9%

C=CCN=C(N)SCCCCCCSC(N)=NCC=C
inactive: DU-145 prostate 107% | K-562 leukemia 79.2% | MALME-3M melanoma 98.7% | MDA-MB-231 breast 94.8% | RXF 393 renal 109% | SF-268 CNS 95% | SF-295 CNS 97.3% | SF-539 CNS 99.6% | UACC-257 melanoma 87.8% | M14 melanoma 92.4%

FC(F)(F)c1[nH]ncc1-c1nc2c(N3CCCCC3)cc3[nH]ncc3c2c2c1CCCC2
active: MALME-3M melanoma 0.904% | MDA-MB-231 breast 3.41% | RXF 393 renal -92% | SF-268 CNS -11.7% | SF-295 CNS 7.04% | SF-539 CNS -72.2% | UACC-257 melanoma 0.68% | M14 melanoma 2%
inactive: DU-145 prostate 10.2% | K-562 leukemia 14.1%

CN1CCN(Cc2ccc(NC(=O)c3cncc(C#Cc4cncc5ncccc45)c3)cc2C(F)(F)F)CC1
active: K-562 leukemia -8.35% | MALME-3M melanoma -14.4% | MDA-MB-231 breast 5.93% | RXF 393 renal 8.21% | SF-539 CNS -31.8% | UACC-257 melanoma 6.41% | M14 melanoma -51.1%
inactive: DU-145 prostate 34.4% | SF-268 CNS 33.7% | SF-295 CNS 32.9%

CC[C@H](CC[C@@H](C)[C@H]1CC[C@H]2[C@@H]3CC[C@@H]4CC(=O)/C(=C\c5ccncc5)C[C@]4(C)[C@H]3CC[C@]12C)C(C)C
inactive: DU-145 prostate 109% | K-562 leukemia 97% | MALME-3M melanoma 100% | MDA-MB-231 breast 104% | RXF 393 renal 109% | SF-268 CNS 107% | SF-295 CNS 99.2% | SF-539 CNS 103% | UACC-257 melanoma 106% | M14 melanoma 104%

N=C(N)c1ccc(-c2ccc(-c3ccc(Cl)cc3)o2)o1
inactive: MALME-3M melanoma 90.6% | RXF 393 renal 40.4% | SF-268 CNS 17.9% | SF-295 CNS 27.4% | SF-539 CNS 74.1% | UACC-257 melanoma 53.4% | M14 melanoma 19.7%
active: DU-145 prostate -80.4% | K-562 leukemia -60% | MDA-MB-231 breast -60.2%

O=C1N[C@@H]2[C@@H](O)[C@@H](O)[C@H](O)C[C@H]2c2cc3c(c(O)c21)OCCO3
active: DU-145 prostate -2.39% | K-562 leukemia 1.56% | MALME-3M melanoma -23.8% | MDA-MB-231 breast -24.1% | RXF 393 renal -24.2% | SF-268 CNS -0.713% | SF-295 CNS -14.9% | SF-539 CNS -24.1% | UACC-257 melanoma -22.2% | M14 melanoma -45.7%

N=C(N)c1ccc(-c2ccc(-c3ccc(F)cc3)s2)s1
inactive: MALME-3M melanoma 76.9%
active: DU-145 prostate -86.3% | K-562 leukemia -61.4% | MDA-MB-231 breast -54.4% | RXF 393 renal -69.1% | SF-268 CNS -19.5% | SF-295 CNS -76.4% | SF-539 CNS -29% | UACC-257 melanoma -50.2% | M14 melanoma -45.5%

O=C(CCCCCCN1CC(=O)N2[C@@H](C3CCCCC3)c3[nH]c4ccccc4c3C[C@H]2C1=O)NO
inactive: DU-145 prostate 80% | K-562 leukemia 31.1% | MALME-3M melanoma 37.5% | MDA-MB-231 breast 82.9% | RXF 393 renal 65.2% | SF-268 CNS 106% | SF-295 CNS 89.2% | SF-539 CNS 69.3% | UACC-257 melanoma 54.1% | M14 melanoma 63.8%

C#CC#CC#CC#CC#CC#CC#CC#CCC1OCC(COC(=O)O[C@@H](C(=O)O[C@H]2C[C@@]3(O)[C@@H](OC(=O)c4ccccc4)[C@@H]4[C@]5(OC(C)=O)CO[C@@H]5C[C@H](O)[C@@]4(C)C(=O)[C@H](OC(C)=O)C(=C2C)C3(C)C)[C@@H](NC(=O)c2ccccc2)c2ccccc2)O1 (stereo not given in full)
active: DU-145 prostate 6.68% | RXF 393 renal -9.54% | SF-295 CNS 4.59% | SF-539 CNS -0.927% | M14 melanoma -22%
inactive: K-562 leukemia 12.6% | MALME-3M melanoma 41.9% | MDA-MB-231 breast 20% | SF-268 CNS 34.4% | UACC-257 melanoma 53%

Cc1ccc(/C=C2\CN(C(=O)C(Cl)Cl)C/C(=C\c3ccc(C)cc3)C2=O)cc1
active: DU-145 prostate -82.7% | K-562 leukemia -0.0477% | MALME-3M melanoma -56.5% | MDA-MB-231 breast -3.27% | RXF 393 renal -88.1% | SF-268 CNS -20.4% | SF-295 CNS -7.46% | SF-539 CNS -86.4% | UACC-257 melanoma -33.1% | M14 melanoma -65.6%

COc1cc(C2C3=C(COC3=O)N(CCO)c3cc4c(cc32)OCCO4)cc(OC)c1OC (stereo not given)
inactive: MALME-3M melanoma 53.7% | SF-268 CNS 26.8% | UACC-257 melanoma 42.5%
active: DU-145 prostate -30.1% | K-562 leukemia 5.23% | MDA-MB-231 breast 9.38% | RXF 393 renal -8.9% | SF-295 CNS -5.17% | SF-539 CNS -25.4% | M14 melanoma -28.8%

CCN(CC)c1ccc(/C=N/NC(=O)c2ccc(Nc3ccnc(C(F)(F)F)c3)cc2)c(O)c1
active: RXF 393 renal -0.93% | SF-295 CNS 7.62% | SF-539 CNS -46.4%
inactive: DU-145 prostate 30.6% | K-562 leukemia 87.2% | MALME-3M melanoma 14.4% | MDA-MB-231 breast 24.4% | SF-268 CNS 18.5% | UACC-257 melanoma 49% | M14 melanoma 19.3%

O=[N+]([O-])/C(=C\c1ccco1)c1ccccc1Cl
inactive: DU-145 prostate 86.1% | K-562 leukemia 67.9% | MALME-3M melanoma 80.6% | MDA-MB-231 breast 87.9% | RXF 393 renal 67.1% | SF-268 CNS 87% | SF-295 CNS 102% | SF-539 CNS 91.7% | UACC-257 melanoma 66.7% | M14 melanoma 66.2%

CCN(CC)CCCNCc1cc(-c2ccccc2)nc2cc(Cl)ccc12
inactive: DU-145 prostate 78.3% | MDA-MB-231 breast 22.1% | RXF 393 renal 77.2% | SF-268 CNS 38.2% | SF-295 CNS 79.9% | SF-539 CNS 40.4%
active: K-562 leukemia -17.3% | MALME-3M melanoma -66.4% | UACC-257 melanoma -76.8% | M14 melanoma -95.3%

COc1ccc2nc(Cl)c(/C=C/C(=O)c3ccc(NC(=O)CSc4nnc(-c5ccc(Cl)c(Cl)c5)n4-c4ccccc4)cc3)cc2c1
inactive: DU-145 prostate 98.2% | K-562 leukemia 87.2% | MALME-3M melanoma 92.3% | MDA-MB-231 breast 89.3% | RXF 393 renal 91.8% | SF-268 CNS 89.1% | SF-295 CNS 94% | SF-539 CNS 105% | UACC-257 melanoma 81.1% | M14 melanoma 91.7%

C[C@@H](CO)[C@@H]1CC[C@]2(C(=O)N3CCN(C)CC3)CC[C@]3(C)[C@H](CC[C@@H]4[C@@]5(C)CC[C@H](O)C(C)(C)[C@@H]5CC[C@]43C)[C@@H]12
active: K-562 leukemia 4.66%
inactive: DU-145 prostate 67.7% | MALME-3M melanoma 105% | MDA-MB-231 breast 82.8% | RXF 393 renal 81.5% | SF-268 CNS 56.7% | SF-295 CNS 90.4% | SF-539 CNS 86.1% | UACC-257 melanoma 98% | M14 melanoma 101%

Cc1cc(F)ccc1S(=O)(=O)Nc1cc(-c2c(O)ccc3ccccc23)c(O)c2ccccc12
inactive: DU-145 prostate 41.7% | K-562 leukemia 14.8% | MALME-3M melanoma 15.3% | MDA-MB-231 breast 22.7% | RXF 393 renal 27.1% | SF-268 CNS 34.9% | SF-295 CNS 41.8% | UACC-257 melanoma 30.2% | M14 melanoma 18.2%
active: SF-539 CNS 6.5%

COc1ccc(-c2ccc(=O)oc2C#Cc2cc(OC)c(OC)c(OC)c2)cc1O
inactive: MALME-3M melanoma 48% | MDA-MB-231 breast 30.4% | SF-268 CNS 20.5% | UACC-257 melanoma 35.7%
active: DU-145 prostate -4.48% | K-562 leukemia 0.484% | RXF 393 renal -13.2% | SF-295 CNS -20.6% | SF-539 CNS -28.7% | M14 melanoma -44.5%

CCOC(=O)c1n[nH]n2c1nc(=O)c1cnn(C)c12
inactive: DU-145 prostate 98.5% | K-562 leukemia 93% | MALME-3M melanoma 101% | MDA-MB-231 breast 113% | RXF 393 renal 109% | SF-268 CNS 96.1% | SF-295 CNS 108% | SF-539 CNS 103% | UACC-257 melanoma 86.4% | M14 melanoma 102%

O=C(N=Nc1c(O)[nH]c2ccccc12)Nc1ccc(Cl)cc1
inactive: DU-145 prostate 108% | K-562 leukemia 81.5% | MALME-3M melanoma 96.3% | MDA-MB-231 breast 102% | RXF 393 renal 96.3% | SF-268 CNS 101% | SF-295 CNS 101% | SF-539 CNS 83.8% | UACC-257 melanoma 95.8% | M14 melanoma 95.3%

CNC(=O)c1c(NC(=O)c2ccc(C(C)(C)C)cc2)sc2c(CN(C)C)c(O)ccc12
active: K-562 leukemia -29.3% | MALME-3M melanoma -88.9% | MDA-MB-231 breast -44.8% | SF-268 CNS 3.83% | SF-295 CNS -80.6% | SF-539 CNS -71.1% | UACC-257 melanoma -56.4% | M14 melanoma -72.3%
inactive: DU-145 prostate 24.7% | RXF 393 renal 36.2%

COc1cc(C(=O)/C=C/c2ccc(N3CCN(C)CC3)cc2)cc(OC)c1OC
inactive: DU-145 prostate 104% | MALME-3M melanoma 86.3% | MDA-MB-231 breast 92% | RXF 393 renal 107% | SF-268 CNS 97.9% | SF-295 CNS 95.2% | SF-539 CNS 96.7% | UACC-257 melanoma 99.3% | M14 melanoma 94.8%
active: K-562 leukemia 2.23%
